Laboratory results: PubChem BioAssay AID1671202 (University of Kansas High Throughput Screening Laboratory, 2021)
Several values for one entry are separate records, joined by “and”; a condition that tells them apart may be missing. Identical values can stand only once. Hit rate of the full screen: of about 190,000 compounds, about 6,900 (3.6%) were called active. The sample holds actives, similar compounds and a random draw of the others, so the mix is not that of the screen. No stated cut-off is given here; in the data, active means inhibition above about 50%; inactive means the rest.

Each compound was assayed against Huntingtin (Homo sapiens) (UniProt P42858) (assay: mutant huntingtin-calmodulin interaction inhibitors – biochemical, AlphaScreen, primary screen (AID 1671202;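 further: 0% = both proteins with DMSO and 100% = one protein alone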)). Settings: AlphaScreen His-mHTT/GST-CaM binding, luminescence; at 15 µM, active compounds read high.
Sequence of Huntingtin (Homo sapiens) (P42858 whole entry, looked up, stated change not applied): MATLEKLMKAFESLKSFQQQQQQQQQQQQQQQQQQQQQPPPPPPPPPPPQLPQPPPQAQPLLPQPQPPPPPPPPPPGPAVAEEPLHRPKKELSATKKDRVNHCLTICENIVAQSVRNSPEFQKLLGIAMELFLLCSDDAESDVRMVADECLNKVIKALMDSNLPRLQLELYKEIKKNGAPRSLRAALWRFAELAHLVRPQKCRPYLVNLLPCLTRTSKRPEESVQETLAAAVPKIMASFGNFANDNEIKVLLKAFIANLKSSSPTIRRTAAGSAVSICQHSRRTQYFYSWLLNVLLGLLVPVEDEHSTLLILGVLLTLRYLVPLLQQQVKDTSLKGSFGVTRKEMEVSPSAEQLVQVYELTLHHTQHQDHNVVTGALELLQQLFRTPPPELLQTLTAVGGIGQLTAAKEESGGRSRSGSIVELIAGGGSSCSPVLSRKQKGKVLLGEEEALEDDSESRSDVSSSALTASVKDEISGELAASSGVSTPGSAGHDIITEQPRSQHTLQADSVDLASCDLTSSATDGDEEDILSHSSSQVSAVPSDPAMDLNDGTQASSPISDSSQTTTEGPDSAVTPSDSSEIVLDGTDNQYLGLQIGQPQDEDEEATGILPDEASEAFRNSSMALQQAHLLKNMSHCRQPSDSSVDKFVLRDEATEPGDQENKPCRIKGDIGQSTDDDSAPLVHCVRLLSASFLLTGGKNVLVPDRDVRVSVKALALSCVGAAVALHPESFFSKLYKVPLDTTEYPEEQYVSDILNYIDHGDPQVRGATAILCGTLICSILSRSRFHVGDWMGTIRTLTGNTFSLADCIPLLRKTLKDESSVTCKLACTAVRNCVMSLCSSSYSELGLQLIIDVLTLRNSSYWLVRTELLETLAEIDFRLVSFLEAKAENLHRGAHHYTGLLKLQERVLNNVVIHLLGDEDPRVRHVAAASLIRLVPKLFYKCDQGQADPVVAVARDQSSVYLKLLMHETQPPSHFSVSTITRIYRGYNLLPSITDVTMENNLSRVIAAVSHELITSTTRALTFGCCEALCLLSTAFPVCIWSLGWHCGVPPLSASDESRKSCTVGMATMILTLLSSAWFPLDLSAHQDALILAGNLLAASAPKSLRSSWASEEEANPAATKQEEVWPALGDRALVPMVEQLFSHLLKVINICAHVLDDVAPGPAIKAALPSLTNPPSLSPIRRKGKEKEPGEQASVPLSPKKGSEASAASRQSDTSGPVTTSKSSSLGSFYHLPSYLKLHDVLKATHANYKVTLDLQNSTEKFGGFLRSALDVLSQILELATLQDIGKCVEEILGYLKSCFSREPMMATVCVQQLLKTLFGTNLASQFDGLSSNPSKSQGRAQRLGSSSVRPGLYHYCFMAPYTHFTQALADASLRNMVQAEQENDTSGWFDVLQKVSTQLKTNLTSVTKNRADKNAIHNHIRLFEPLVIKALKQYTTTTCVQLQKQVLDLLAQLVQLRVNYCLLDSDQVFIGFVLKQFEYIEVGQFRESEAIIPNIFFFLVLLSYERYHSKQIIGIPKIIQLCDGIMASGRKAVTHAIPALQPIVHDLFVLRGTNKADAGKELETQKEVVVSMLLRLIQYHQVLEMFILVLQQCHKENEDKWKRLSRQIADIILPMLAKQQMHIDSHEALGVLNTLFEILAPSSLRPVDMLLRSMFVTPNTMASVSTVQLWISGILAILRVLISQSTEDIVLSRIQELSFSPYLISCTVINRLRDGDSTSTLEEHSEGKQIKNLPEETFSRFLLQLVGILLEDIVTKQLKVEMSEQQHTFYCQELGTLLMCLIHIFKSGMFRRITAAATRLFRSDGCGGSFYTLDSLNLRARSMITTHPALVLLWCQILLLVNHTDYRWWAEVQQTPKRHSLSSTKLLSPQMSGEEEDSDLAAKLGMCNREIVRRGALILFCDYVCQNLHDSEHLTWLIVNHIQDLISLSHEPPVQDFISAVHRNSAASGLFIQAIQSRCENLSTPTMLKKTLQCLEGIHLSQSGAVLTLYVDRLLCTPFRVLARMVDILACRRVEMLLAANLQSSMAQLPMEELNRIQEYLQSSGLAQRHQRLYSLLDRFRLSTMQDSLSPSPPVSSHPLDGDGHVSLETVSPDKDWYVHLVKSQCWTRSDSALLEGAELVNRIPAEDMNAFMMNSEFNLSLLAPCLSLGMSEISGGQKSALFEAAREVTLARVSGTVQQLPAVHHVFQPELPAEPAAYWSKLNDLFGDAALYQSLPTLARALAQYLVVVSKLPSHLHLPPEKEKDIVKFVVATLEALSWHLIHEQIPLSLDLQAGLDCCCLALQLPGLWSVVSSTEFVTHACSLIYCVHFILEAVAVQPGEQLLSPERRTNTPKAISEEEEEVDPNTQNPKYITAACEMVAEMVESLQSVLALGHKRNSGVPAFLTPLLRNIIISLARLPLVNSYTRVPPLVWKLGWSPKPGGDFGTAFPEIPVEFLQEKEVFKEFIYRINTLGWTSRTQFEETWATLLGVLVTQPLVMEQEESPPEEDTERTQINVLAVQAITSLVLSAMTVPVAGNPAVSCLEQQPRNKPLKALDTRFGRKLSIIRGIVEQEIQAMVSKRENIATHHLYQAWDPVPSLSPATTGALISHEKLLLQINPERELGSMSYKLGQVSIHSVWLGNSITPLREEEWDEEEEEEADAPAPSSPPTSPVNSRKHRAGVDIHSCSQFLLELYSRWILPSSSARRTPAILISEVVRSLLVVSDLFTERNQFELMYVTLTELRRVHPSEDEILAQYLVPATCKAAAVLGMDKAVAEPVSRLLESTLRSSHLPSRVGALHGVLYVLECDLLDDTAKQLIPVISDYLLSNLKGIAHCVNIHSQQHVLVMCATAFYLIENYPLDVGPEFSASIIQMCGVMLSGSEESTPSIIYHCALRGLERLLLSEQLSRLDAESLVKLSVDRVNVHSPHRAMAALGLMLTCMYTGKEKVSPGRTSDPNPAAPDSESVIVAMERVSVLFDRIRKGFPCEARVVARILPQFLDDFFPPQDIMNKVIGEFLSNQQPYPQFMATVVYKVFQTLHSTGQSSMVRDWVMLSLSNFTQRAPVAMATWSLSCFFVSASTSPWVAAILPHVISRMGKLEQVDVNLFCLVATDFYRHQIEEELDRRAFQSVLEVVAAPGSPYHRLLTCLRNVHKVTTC

SMILES	inhibition
CCc1cccc(NC(=O)N2CCc3c(c(-c4nc(C)no4)nn3C)C2)c1	53.9% (active)
CCCCC(=O)N1CCc2cc(OC)c(OC)cc2C1COc1ccc(C(=O)OC)cc1 (stereo not given)	18.4% (inactive)
O=C1[C@H]2OC[C@H](O2)[C@@H]2[C@H]1[C@H]1C=Cc3ccccc3N1[C@@H]2C(=O)c1ccc(F)cc1	91.4% (active)
Cc1ccc(C(NC(=O)Cc2ccccc2)c2ccc3cccnc3c2O)cc1 (stereo not given)	100% (active)
O=C(NCc1ccc(F)cc1)c1cccc(N2CCNC(c3ccccc3)C2)n1 (stereo not given)	44.2% (inactive)
O=c1[nH]c(/C=C/c2cccc(Br)c2)nc2ccccc12	-5.1% (inactive)
CCN(CC)C(=O)CSc1nnc(NC(C)=O)s1	-5.1% (inactive)
CC(=O)Nc1nc(C)c(-c2csc(Nc3ccc(S(N)(=O)=O)cc3)n2)s1	52.1% (active)
O=C1NC(=O)/C(=C/c2ccc(-c3ccccc3[N+](=O)[O-])o2)S1	37% (inactive)
COc1ccc(CC(=O)Nc2nnc(C3CC(=O)N(c4ccc(Cl)cc4)C3)o2)cc1 (stereo not given)	22.1% (inactive)
COc1ccc(CN2CCc3nc(Nc4ccc5c(c4)OCCO5)ncc3C2)cc1	55.6% (active)
Oc1ccc2c(c1)OCC1c3cc4c(cc3OC21)OCO4 (stereo not given)	65.8% (active)
O=C(NCCc1ccccc1)c1cc2n(n1)CCCN(Cc1ccc(F)cc1)C2=O	3.53% (inactive)
COc1cccc(Nc2nc(-c3ccc(Cl)cc3)cs2)c1	82.2% (active)
COc1cc(C2NC(C(=O)O)CS2)ccc1O (stereo not given)	-7% (inactive)
Cc1ccccc1COc1cccc(/C=C2\C(=O)NN(c3ccccc3)C2=O)c1	7% (inactive)
CC(C)C[C@@H](COc1ccccc1)N1CCN(CC(C)C)CCC1=O	5.6% (inactive)
O=C(CCC(=O)N1CC2CCCN2c2ccccc21)NCc1cccc(Br)c1 (stereo not given)	36.6% (inactive)
Cc1cc([N+](=O)[O-])nn1CCCC(=O)Nc1cc(Cl)ccc1O	2% (inactive)
COc1ccc(N2C(=O)NC3CC2(C)Oc2ccccc23)cc1Cl (stereo not given)	-0.83% (inactive)
Cc1ccc2nc(C(=O)NCc3cc(F)ccc3F)cn2c1	-9% (inactive)
O=C(Nc1ccc(S(=O)(=O)Nc2ccccn2)cc1)C1OC2OC3(CCCCC3)OC2C2OC3(CCCCC3)OC12 (stereo not given)	22.5% (inactive)
O=C1C2CC(Br)C(Br)CC2C(=O)N1c1ccc([N+](=O)[O-])cc1 (stereo not given)	0% (inactive)
CCN1C(=O)CCc2cc(NC(=O)c3sccc3C)ccc21	-2.8% (inactive)

SMILES	inhibition
CC1(C(=O)NCC2CCCO2)CCC(=O)N1Cc1cccs1 (stereo not given)	3% (inactive)
Cn1cccc1C(=O)N1CCc2nc3cc(-c4ccccc4)[nH]n3c(=O)c2C1	25.2% (inactive)
Cc1ccc(NC(=O)C2CC(=O)N(CCc3c[nH]c4ccc(Cl)cc34)C2)c(C)c1 (stereo not given)	65% (active)
CC(=O)NCCN1C(=O)C(=O)C(=C(O)c2ccc(Cl)cc2)C1c1ccc(Br)cc1 (stereo not given)	-0.6% (inactive)
CCCN1CCn2cc(C(=O)N3CCN(c4ccccc4)CC3)nc2C1	63% (active)
COc1ccccc1NC(=O)C(CCS(C)(=O)=O)NC(C)=O (stereo not given)	0% (inactive)
Oc1cccc(N=Cc2cc(Cl)cc(Cl)c2O)c1	98% (active)
COc1cc(Cl)c(NC(=O)C2CCCN(C(=O)c3cc(C)cc(C)c3)C2)c(OC)c1 (stereo not given)	1.7% (inactive)
CN(C)C(CNC(=O)Nc1ccc(Cl)cc1)c1ccco1 (stereo not given)	-16% (inactive)
CN1CC=C2C(C#N)=C(N)C(C#N)(C#N)C(c3ccc(F)cc3)C2C1 (stereo not given)	6% (inactive)
CN(C)c1ccc(CN2CCc3nc(N4CCOCC4)ncc3C2)cc1	96.6% (active)
CCCCC[C@H](C)N1C[C@@H](COCc2ccccc2)Oc2cc(N3CCC[C@@H]3CO)ccc2S1(=O)=O	3.5% (inactive)
COc1ccccc1-c1nc(C2CCN(C(=O)C3COc4ccccc4O3)CC2)no1 (stereo not given)	34.9% (inactive)
CN(C)C(=O)C1CCN(c2nc3ccc(-c4cccc(F)c4)nc3s2)CC1	0.2% (inactive)
Cc1ccc2[nH]cc(CCN3CC(C(=O)N4CCN(c5ccccc5)CC4)CC3=O)c2c1 (stereo not given)	45.4% (inactive)
COc1cc(C(=O)N2CCC(Cc3ccccc3)CC2)c([N+](=O)[O-])cc1OC	54.1% (active)
CCN1CCN(c2ncc3c(n2)CCN(Cc2ccccc2Cl)C3)CC1	39% (inactive)
CCOc1cc(/C=C2\C(=O)ON=C2C)cc(Br)c1OCc1ccccc1F	51% (active)
Cc1ccc(C(=O)N2CCc3sc(C(=O)NCCC(C)C)cc3C2)cc1	-0.52% (inactive)
Cc1ccc(NC(=O)c2ccc(Cl)c(Cl)c2)nc1	-13.9% (inactive) and -7% (inactive)
Nc1nc(-c2cc3cc(Br)cc(Br)c3oc2=O)cs1	-7% (inactive)
CCn1cc(-c2ccc(C)cc2)cc1C(=O)NCc1cccnc1	46.7% (inactive)
O=C(O)C1CCCCC1C(=O)Nc1nnc(-c2cccs2)s1 (stereo not given)	-1.3% (inactive)
COc1ccc2nc(NCCn3cccn3)sc2c1	-1.7% (inactive)

SMILES	inhibition
CN1CCCN(C(=O)C2COC3(CCCCC3)N2C(=O)c2ccccc2)CC1 (stereo not given)	1.3% (inactive)
CCCNC(=O)Cc1cn(C)c2ncccc12	-16.2% (inactive)
CC(C)C[C@@H]1COc2cc(N3CCC[C@@H]3CO)ccc2S(=O)(=O)N1	-7.7% (inactive)
CC1CCCC(Nc2ccc(N3C(=O)CCCC3=O)cc2[N+](=O)[O-])C1C (stereo not given)	48% (inactive)
CCCC(=O)N1CCc2c(c(C(=O)NCc3cccc(C)c3)nn2C)C1	35.7% (inactive)
CN1CCC(CCNC(=O)c2ccc3[nH]c4c(c3c2)CN(C(=O)C2CCC2)CC4)CC1	4.82% (inactive)
C[C@H]1CN(c2ccc(Br)cc2)C(=O)[C@@H]1CC(=O)Nc1ccc(Br)cc1	2.2% (inactive)
O=C(NC1CCCC1)C1CCNCC1	-0.4% (inactive)
COc1ccc(C=C2Oc3c(ccc(O)c3CN3CCN(C)CC3)C2=O)cc1OC	6.2% (inactive)
Cc1sc2ncnc(N3CCN(c4ccccn4)CC3)c2c1-c1ccc(F)cc1	0.3% (inactive)
Cc1ccc(F)cc1NC(=O)Cc1nn(C)c(=O)c2ccccc12	3% (inactive)
O=C1CC(c2ccc(Cl)cc2)CC2=C1C(c1ccsc1)Nc1ccccc1N2 (stereo not given)	4% (inactive)
Cc1cccc(N2CCC(C(=O)NCc3ccccc3F)C2=O)c1C (stereo not given)	-0.6% (inactive)
CN(Cc1cn(Cc2ccc(C(F)(F)F)cc2)nn1)C1CN(Cc2cn(Cc3ccc(C(F)(F)F)cc3)nn2)S(=O)(=O)C1 (stereo not given)	10.9% (inactive)
Cc1ccc(S(=O)(=O)CCC(=O)Nc2c(F)cccc2F)cc1	0% (inactive)
CCCCN(C)S(=O)(=O)c1ccc(C(=O)Nc2nnc(C)o2)cc1	32% (inactive)
COc1ccc(C(=O)Nc2ccc(-n3nncc3-c3ccccc3)cc2)cc1OC	57% (active)
Cc1cccc(CNC(=O)CN2C(=O)C3CCCN3C(=O)c3cccc(C)c32)c1 (stereo not given)	-6.69% (inactive)
CC1=C(C#N)C(=O)N(CC(C)O)C(=O)/C1=C\c1ccc(-c2cccc(Cl)c2Cl)o1 (stereo not given)	93% (active)
Cc1cccc2nnc(N3CCC(C(=O)Nc4ccc(Cl)cc4)CC3)n12	3.32% (inactive)
CC1(C)CC(=O)c2sc(NC(=O)C(C)(C)Oc3ccc(Cl)cc3)nc2C1	-1% (inactive)
O=C(CSc1cccc2cccnc12)Nc1ccc(Br)cc1	3.8% (inactive)
COc1ccc(/C=C/C(=O)Nc2c3c(nn2-c2ccccc2C)CSC3)cc1OC	29% (inactive)
CCCOc1ccc(C2C3=C(CC(C)(C)CC3=O)Nc3ccc4ncccc4c32)cc1 (stereo not given)	49% (inactive)

SMILES	inhibition
CC(=O)c1nc2sc(C)c(C)c2[nH]1	-3.74% (inactive)
O=C(Cc1nc(-c2ccccn2)n[nH]1)NC1CCCCCC1	98% (active)
Cc1ccc(NC(=O)CN2CCN(c3ccccn3)CC2)cc1F	2% (inactive)
Nc1ncnc(N2CCN(c3ccccc3)CC2)c1[N+](=O)[O-]	7% (inactive)
Cc1nc(-c2ccccc2)sc1C(=O)NCCOc1ccc(-c2cccs2)nn1	6% (inactive)
O=C(Cc1ccccc1)ON=C1C=CC(=NOC(=O)c2ccccc2)C=C1	14% (inactive)
COc1cc(C=C2SC(=S)N(c3ccc(O)cc3)C2=O)ccc1O	58.5% (active)
O=C1CCCC2=C1C(c1cccc(Br)c1)n1nc(-c3ccccc3)nc1N2 (stereo not given)	-1.86% (inactive)
CCCN1CCN(C(=O)c2cccc(C3CCCN(C(=O)NCC)C3)c2)CC1 (stereo not given)	10.7% (inactive)
CCOc1cccc2c1OC1(CCCCC1)N1N=C(c3cccnc3)CC21 (stereo not given)	27% (inactive)
CC(=O)c1ccc(OCC(O)CNC2CCCC2)cc1 (stereo not given)	-0.4% (inactive)
COc1cccc(N2CCN(C(=O)c3cccs3)C(C)C2=O)c1 (stereo not given)	-6.9% (inactive)
O=C(Nc1ccc([N+](=O)[O-])cc1)C12CC3CC(C1)CC(c1ccccc1)(C3)C2	14.9% (inactive)
COCCNC(=O)c1cn2cc(C)ccc2n1	-7.5% (inactive)
COc1ccc(-c2nnc(N3CCC(C(=O)NCc4cccc(OC)c4)CC3)o2)cc1	21% (inactive)
CC1CC(=O)N(c2ccc(NC3CCCC(C)C3C)c([N+](=O)[O-])c2)C1=O (stereo not given)	51% (active)
CC(C)c1ccc(C2N3CC4(C)CN2CC(C)(C3)C4O)cc1 (stereo not given)	-5% (inactive) and 3.2% (inactive)
CCN(CC)CCCNc1c(CCC#N)c(C)c(C#N)c2nc3ccccc3n12	4% (inactive)
CCN(CC)CCC(c1ccc2c(c1)OCO2)c1c(OC)cc(OC)c2c(-c3ccccc3)cc(=O)oc12 (stereo not given)	101% (active)
CCOC(=O)C1CCCN(C(=O)c2nn(-c3ccc(F)cc3)c(=O)cc2OC)C1 (stereo not given)	-5.9% (inactive)
Cc1nn(C)c(C)c1Nc1ccc(N2C(=O)CCCC2=O)cc1[N+](=O)[O-]	1% (inactive)
Brc1ccc2c(c1)CCCN2	10% (inactive)
CC(C)NC(=O)c1ccc(C(=O)NC(C)C)nc1	0.9% (inactive)
